Data as given in PubChem BioAssay (NCATS).
Results filed as inconclusive are left out. Values without a mark were called inactive. Calls come from the whole dose curve; as a rule, active = well fitted inhibition curve with a large enough effect; inconclusive = small, poorly fitted or top-dose-only effect; inactive = flat fitted curve, though single readings scatter.

Target: Lysine-specific demethylase 5B (Homo sapiens) (UniProt Q9UGL1)
Test: Optimization screen for KDM5B Histone Demethylases FDH coupled qHTS against the LOPAC library (AID 1347166); note: 0% is about no effect
Conditions: KDM5B demethylation, FDH-coupled NADH fluorescence (FDH is formaldehyde dehydrogenase); at 57.5 µM (top of the series)
In short: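 KDM5BDeltaAP (200nM final) in 50mM HEPES pH 7.5, 0.01% Tween-20 was preincubated with compound for 10 min at room temperature. A substrate mix of 12.5uM H3K4Me3, 25uM a-ketoglutarate, ascorbate, Fe2+, NAD+ and formaldehyde dehydrogenase was then added. NADH fluorescence (340/450 nm) was read initially and after 30 min.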

Chain of Lysine-specific demethylase 5B (Homo sapiens) (Q9UGL1 whole entry, looked up): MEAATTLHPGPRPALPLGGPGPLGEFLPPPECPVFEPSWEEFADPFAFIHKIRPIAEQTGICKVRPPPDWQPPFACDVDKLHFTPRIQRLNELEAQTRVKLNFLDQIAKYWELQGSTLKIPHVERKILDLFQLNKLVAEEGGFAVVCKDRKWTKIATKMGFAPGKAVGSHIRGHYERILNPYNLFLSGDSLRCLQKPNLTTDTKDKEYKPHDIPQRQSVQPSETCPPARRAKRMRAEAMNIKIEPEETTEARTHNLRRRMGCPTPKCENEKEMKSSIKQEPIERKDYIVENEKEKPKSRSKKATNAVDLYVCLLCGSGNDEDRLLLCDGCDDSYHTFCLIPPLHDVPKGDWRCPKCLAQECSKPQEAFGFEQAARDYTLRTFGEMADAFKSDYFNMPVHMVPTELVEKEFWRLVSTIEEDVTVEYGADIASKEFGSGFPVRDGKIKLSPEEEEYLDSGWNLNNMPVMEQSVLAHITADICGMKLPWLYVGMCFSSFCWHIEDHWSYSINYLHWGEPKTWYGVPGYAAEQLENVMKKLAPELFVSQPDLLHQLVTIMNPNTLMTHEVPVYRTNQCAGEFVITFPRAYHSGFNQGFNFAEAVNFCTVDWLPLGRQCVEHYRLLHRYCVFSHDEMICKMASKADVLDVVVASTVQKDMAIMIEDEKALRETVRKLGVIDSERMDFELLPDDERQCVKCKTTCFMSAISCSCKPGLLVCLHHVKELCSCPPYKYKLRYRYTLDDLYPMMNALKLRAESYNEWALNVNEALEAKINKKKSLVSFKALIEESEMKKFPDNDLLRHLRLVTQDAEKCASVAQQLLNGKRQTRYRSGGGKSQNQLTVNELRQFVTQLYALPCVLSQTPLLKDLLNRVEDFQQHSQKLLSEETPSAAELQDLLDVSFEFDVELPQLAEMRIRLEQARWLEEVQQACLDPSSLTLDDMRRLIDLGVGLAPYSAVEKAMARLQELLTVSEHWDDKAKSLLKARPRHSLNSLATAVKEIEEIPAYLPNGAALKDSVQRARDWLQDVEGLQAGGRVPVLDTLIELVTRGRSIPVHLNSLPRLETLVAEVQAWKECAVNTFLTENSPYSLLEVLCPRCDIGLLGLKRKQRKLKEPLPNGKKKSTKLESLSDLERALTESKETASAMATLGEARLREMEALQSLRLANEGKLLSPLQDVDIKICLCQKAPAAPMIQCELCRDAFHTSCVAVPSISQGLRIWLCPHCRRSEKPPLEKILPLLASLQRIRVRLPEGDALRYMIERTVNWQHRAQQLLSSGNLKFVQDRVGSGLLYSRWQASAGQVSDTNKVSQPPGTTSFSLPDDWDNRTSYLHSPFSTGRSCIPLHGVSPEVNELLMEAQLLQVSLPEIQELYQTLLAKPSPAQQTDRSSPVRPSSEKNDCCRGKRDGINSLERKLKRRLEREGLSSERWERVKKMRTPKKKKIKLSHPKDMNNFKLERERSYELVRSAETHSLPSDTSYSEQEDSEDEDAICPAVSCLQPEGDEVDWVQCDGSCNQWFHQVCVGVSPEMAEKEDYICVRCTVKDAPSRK

SMILES	activity, negative = inhibition [%]
COC(=O)C(C)(N)Cc1ccc(O)cc1 (stereo not given)	-17.5
NC(=O)CC[C@H](N)C(=O)O	-1.79
COc1cc([C@@H]2c3cc4c(cc3[C@H](O)C3COC(=O)[C@@H]32)OCO4)cc(OC)c1OC (stereo not given in full)	-3
CCCOC(=O)c1c(-c2ccccc2)nc(CC)c(C(=O)SCC)c1CCC	-14.4
N[C@@H](Cc1c[nH]c2ccccc12)C(=O)O	-20.4
OC[C@H]1O[C@H](n2cnc3c(N[C@H]4CCC[C@@H]4O)ncnc32)[C@H](O)[C@@H]1O	-3.36
NC(N)=[N+]1CCc2ccccc2C1	2.33
Cc1nc2n(c(=O)c1CCN1CCC(c3noc4cc(F)ccc34)CC1)CCCC2O (stereo not given)	-13.2
O=C(O)C1CN(CCCP(=O)(O)O)CCN1 (stereo not given)	0.457
CC(=O)[C@H]1CCC2C3CC=C4C[C@@H](OS(=O)(=O)O)CC[C@]4(C)C3CC[C@@]21C (stereo not given in full)	0.452
c1ccc(C2CN3CCSC3=N2)cc1 (stereo not given)	-3.45
Brc1c(Br)c(Br)c2[nH]cnc2c1Br	0.346
CCCn1c(=O)c2[nH]c(-c3ccc(S(=O)(=O)O)cc3)nc2n(CCC)c1=O	2090
COc1ccc2c(c1)c(CC(=O)O)c(C)n2Cc1ccc(Cl)cc1	-5.89
CN1CC(O)C(O)C(O)C1CO (stereo not given)	-6.96
Cc1ccccc1/C=C/C1=NCCN1	-11.5
CCCCCCCCCC(=O)NC(CN1CCOCC1)[C@H](O)c1ccccc1 (stereo not given in full)	-9.31
CC(N)(Cc1ccc(O)cc1)C(=O)O (stereo not given)	1.49
CC(C)[C@@H]1CC[C@@H](C)C[C@@H]1P(=O)(c1ccccc1)c1ccccc1	-4.33
CC(C)C[C@H](NC(=O)C1OC1C(=O)O)C(=O)NCCCCN=C(N)N (stereo not given in full)	0.286
CN1C2CCC1CC(OC(c1ccccc1)c1ccccc1)C2 (stereo not given)	-5.47
NCCCCN	-1.54
C[C@@H](NCCc1ccc(O)cc1)[C@@H](O)c1ccc(O)cc1	-4.75
C=CC[C@H](N)C(=O)O	-4.4
COc1cc(N)c(Cl)cc1C(=O)OCCN1CCCCC1	-18.2
